# KinaseGlo FLuc: counter-screen: inhibitors of Kinase-Glo firefly luciferase | Potency, µM (series often up to 38.3 µM), for inactives: at the highest dose activity change, negative = inhibition, actives largely listed as inhibitors | Kinase-Glo luciferase, ATP luminescence, 8 min | Q27757 | actives 0.28% (n = 200,000) | AID 1379; note: % is set by controls: 0 for no effect and ±100 for the full control effect; nearly all actives have a fitted effect of over 60% in size
#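 Inhibition of Kinase-Glo luciferase light generation was assessed at 10 uM ATP in pH 7.2 imidazole buffer, with luminescence measured after eight minutes at ambient temperature.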
# ELG1 genotoxic: genotoxicity induction in ELG1-luciferase HEK293T cells; actives 1.3% (n = 330,000); Potency, µM (titrated, usually from 46 µM), inactives show at the top dose activity change, positive = activation, actives largely listed as activators; AID 504466; HEK293T ELG1-luciferase reporter, luminescence, 16 h; note: % of control where 0% means no effect; nearly all actives have a fitted effect of over 60% in size
#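 Cells (2,000/well) expressing the ELG1-luciferase fusion are dosed by pin tool and kept 16 hr at 37 °C, 5% CO2. Signal comes from ONE-Glo luciferase reagent after 30 min at room temperature.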
# SMN2 splice up: increases expression of the SMN2 splice variant. HEK293 SMN2-luciferase splicing reporter, luminescence, 30-36 h. Potency, µM (top dose mostly 46.1 µM), for inactives: top-dose activity change, positive = activation, actives largely listed as activators. actives 2.8% (n = 210,000). AID 1458; note: % of control where 0% means no effect; nearly all actives have a fitted effect of over 55% in size
#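 HEK293 cells carry an SMN2 […]–luciferase reporter in which exon 7 inclusion puts luciferase in frame. Cells were plated 10-12 h before compound addition, then incubated 30-36 h at 37C. ONE-Glo luminescence was read; sodium butyrate at 4.5 mM final served as control.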
# FLuc modulator: counter-screen for miR-21 project: firefly luciferase inhibitors or activators. P08659. purified FLuc, Km substrates, luminescence inhibition. Potency, µM (doses to about 57.5 µM), for the others: top-dose activity change, negative = inhibition, hits mostly inhibitors. actives 6.9% (n = 360,000). AID 588342;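 note: plate controls were vehicle for no effect and reference inhibitor for full effect; nearly all actives have a fitted effect of over 55% in size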
# Target sequence (P08659 whole entry, looked up): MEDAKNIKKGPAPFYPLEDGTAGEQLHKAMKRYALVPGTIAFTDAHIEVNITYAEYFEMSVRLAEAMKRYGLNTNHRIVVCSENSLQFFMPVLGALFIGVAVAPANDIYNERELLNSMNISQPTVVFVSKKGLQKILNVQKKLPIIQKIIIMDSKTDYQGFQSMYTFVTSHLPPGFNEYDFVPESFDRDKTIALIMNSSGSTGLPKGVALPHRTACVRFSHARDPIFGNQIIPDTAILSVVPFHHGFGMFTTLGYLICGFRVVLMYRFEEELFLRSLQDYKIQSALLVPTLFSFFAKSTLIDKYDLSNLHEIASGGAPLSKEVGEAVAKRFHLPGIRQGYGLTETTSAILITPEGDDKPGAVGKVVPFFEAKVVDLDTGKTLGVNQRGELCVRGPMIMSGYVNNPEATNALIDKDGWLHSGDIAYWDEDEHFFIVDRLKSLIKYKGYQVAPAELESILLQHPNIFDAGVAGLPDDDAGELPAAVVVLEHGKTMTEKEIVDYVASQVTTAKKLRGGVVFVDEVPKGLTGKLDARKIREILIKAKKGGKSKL
#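 Purified P. pyralis luciferase (10nM final) with 10uM D-luciferin and 10uM ATP (Km levels) in 50mM Tris acetate pH 7.5, 10mM Mg acetate, 0.01% Tween-20, 0.05% BSA; qHTS 6-point titration, ~60 µM downward; luminescence read.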
# NPC1 prom act: activators of NPC1 promoter | Huh7 NPC1 promoter luciferase reporter, 24 h | Potency, µM (highest dose often 9.22 µM), inactives show top-dose activation, actives largely listed as activators | actives 2.4% (n = 320,000); note: % of control where 0% means no effect; nearly all actives have a fitted effect of over 60% in size
#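 In 1536-well qHTS, Huh7 cells harboring an NPC1 promoter–luciferase construct received compound for 24 h; activation was quantified by luminescence following luciferase reagent addition.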
# Rab9 prom act: activates the Rab9 promoter | Huh7 Rab9 promoter-luciferase reporter, luminescence, 24 h | AID 485297 | Potency, µM (top dose mostly 9.22 µM), for the others: at the top dose activation, negative = inhibition, usual class: activators | actives 2.8% (n = 320,000); note: % of control where 0% means no effect; nearly all actives have a fitted effect of over 60% in size
#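 Luciferase signal after 10 min detection reagent at ambient indicates Rab9 promoter upregulation; stably transfected Huh7 cells were treated 24 h with compound in DMSO at 37 °C, 5% CO2.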
# * = called active by the depositor; ? = inconclusive; . = not tested or not shown; [ ] = remark or other dose. In the library only some 7.5% were active in any assay of this set; here they are far more common. Calls come from the whole dose curve; as a rule, active = well fitted curve in the direction sought with a large enough effect; inconclusive = small, poorly fitted or top-dose-only effect, or another doubt; inactive = no such curve, though single readings can be large; an effect the other way counts as inactive or inconclusive. Potency is the fitted concentration of half-maximal effect.
SMILES,KinaseGlo FLuc,ELG1 genotoxic,SMN2 splice up,FLuc modulator,NPC1 prom act,Rab9 prom act
O=C(NC1CC(=O)N(c2cccc(F)c2)C1)c1ccc2c(c1)OCO2 (stereo not given),.,.,.,3.6%,.,.
Cc1nc2ccccc2n1CCCOc1ccccc1,-0.8%,13.8%,-26.0%,10.7µM*,12.1%,17.0%
COc1cccc2oc(-c3ccccc3)cc(=O)c12,15.8µM*,.,.,.,.,.
O=C(Nc1ccccc1)Nc1ccc(Br)cc1F,2.2%,13.8%,12.6µM*,?,?,?
COc1cc(CN2CCc3nc(Nc4ccc5c(c4)OCCO5)ncc3C2)cc(OC)c1OC,.,.,.,15.1µM*,.,.
O=C(NC(=S)NCCCN1CCOCC1)c1cccc2ccccc12,1.1%,-2.1%,-3.9%,-2.0%,6.7%,7.8%
ClCc1nnc(-c2ccccc2)o1,-3.9%,-1.2%,-6.1%,-8.7%,-3.6%,0.3%
COc1ccc(/C=N/N2C(=O)CSC2=S)cc1,1.0%,.,15.3%,?,.,.
CN1CCc2c(sc3c2C(=O)NC(c2cccc(OC(=O)c4cccs4)c2)N3)C1 (stereo not given),1.7%,18.9%,?,16.9µM*,0.9%,3.2%
CCCn1nnc(NC(=O)c2ccc3c(c2)OCO3)n1,.,?,.,19µM*,2.82µM*,1.58µM*
CCc1c(O)nc(SCC(=O)Nc2nc3ccccc3s2)n(-c2ccc(C)cc2)c1=O,.,17.3%,.,21.3µM*,19.9%,16.1%
C/C(=N/NC(=O)c1ccco1)c1cccc(NC(=O)c2ccc(C)s2)c1,-5.6%,12.8%,?,4.78µM*,22.5%,27.1%
Cc1ccc(S(=O)(=O)c2nnn3c2nc(N2CCN(c4ccccc4F)CC2)c2ccccc23)cc1C,.,.,.,-0.5%,.,.
Cc1cccc(-n2ncc3c(NCCN4CCOCC4)ncnc32)c1,0.4%,0.2%,-8.9%,?,26.3%,28.6%
CCOC(=O)c1ccc(NC(=O)CN2C(=O)C(C)SC(C)C2=O)cc1 (stereo not given),0.7%,-2.0%,7.9%,?,-0.8%,0.4%
COCc1c(CCl)cnc(C)c1O,1.2%,4.6%,.,16.9µM*,-2.0%,4.3%
CCOc1ccc(-c2cn3ccccc3n2)cc1,8.91µM*,?,0.891µM*,0.536µM*,?,?
Cc1ccc(C)c(OCc2cc(C(=O)N3C[C@@H](C)O[C@@H](C)C3)no2)c1,.,?,.,6.01µM*,2.24µM*,1.58µM*
COc1cccc(C(=O)O/N=C2\CCS(=O)(=O)c3sccc32)c1,-4.1%,0.5%,2.1%,1.51µM*,-6.8%,6.0%
CCOC(=O)c1ccc(N/C=C/C(=O)c2ccccc2)cc1,-7.7%,-5.9%,.,6.01µM*,11.0%,?
COc1ccc(NC(=O)c2cc(CC(C)C)on2)cc1OC,-2.6%,20.6µM*,20.7%,?,6.4%,1.3%
COC(=O)CNc1c(-c2ccccc2)nc2ccc(Br)cn12,-8.3%,?,29.1%,7.57µM*,?,?
CCN(CC)CCC(=O)NN,5.0%,0.7%,14.0%,-0.8%,-1.2%,2.6%
Cc1cc(C)cc(NC(=O)CSCn2nnc3c(=O)[nH]c(Cc4ccc(F)cc4)nc32)c1,.,.,2.2%,-10.8%,.,.
Cc1ccc(NC(=O)CN2C(=O)C3C4C=CC(C4)C3C2=O)cc1 (stereo not given),-3.7%,4.8%,13.9%,4.3%,-3.1%,3.3%
SMILES,KinaseGlo FLuc,ELG1 genotoxic,SMN2 splice up,FLuc modulator,NPC1 prom act,Rab9 prom act
COc1ccc(/C(C)=N/Nc2nncc3ccccc23)cc1,.,?,.,1.35µM*,1.58µM*,0.708µM*
C=CCn1c(-c2cc(-c3ccc(C)cc3)nc3ccccc23)n[nH]c1=S,-3.2%,-6.9%,3.9%,10.7µM*,-0.9%,-4.2%
CCOc1ccc2nc(SCC(=O)N3CCCCCC3)c(C#N)cc2c1,3.2%,-6.8%,21.0%,0.0%[2.3 µM],4.3%,0.5%
O=C(COc1cc([N+](=O)[O-])cc2cccnc12)NCCC1=CCCCC1,.,-9.5%,.,0.1%,-4.6%,4.3%
COc1ccc2c(=O)c3c(=O)n(Cc4ccco4)c(-c4ccco4)nc3oc2c1,-9.5%,5.2%,-9.0%,?,1.5%,-3.3%
CC(=O)Nc1ccccc1C(=O)C(=O)Nc1cccc(C(=O)NCc2ccccc2)c1,3.0%,-1.3%,-4.6%,3.5%,-0.9%,14.3%
O=C(Nc1cccc(Oc2ccc(C(=O)O)c(C(=O)O)c2)c1)c1ccc(-c2ccccc2)cc1,.,-1.6%,.,1.69µM*,1.1%,-4.2%
CC(C)(C)OC(=O)N/N=C/c1cccc([N+](=O)[O-])c1,-2.3%,?,11.2µM*,6.01µM*,2.51µM*,3.16µM*
Cc1c(C)c2cc(Cl)c(OCC(=O)NCCCn3ccnc3)cc2oc1=O,.,2.8%,.,-0.5%,0.3%,-2.0%
Cc1ccc(C)c(N2C(=O)N(Cc3cc(=O)n4ccccc4n3)c3ccccc3S2(=O)=O)c1,.,.,.,-5.5%,.,.
COC(=O)c1c(NC(=O)CSc2ccccc2N)sc(C)c1C,-1.6%,-4.0%,-20.5%,-15.5%,0.0%,2.9%
COc1ccc2c(c1)O[C@@H](c1cccc(C(F)(F)F)c1)[C@H](OC(=O)NS(=O)(=O)c1ccc(F)cc1)C2=O,1.9%,.,17.2%,.,.,.
Cc1ccc(NC(=O)NCc2nc3ccccc3n2C)cc1,.,-2.8%,.,-1.7%,-6.8%,0.8%
CCCC(=O)NC(=S)Nc1cccc(NC(=O)c2ccc(Cl)cc2Cl)c1,.,-5.0%,.,13.5µM*,-3.7%,-10.6%
CCN=C1NN=C(c2cc(C)n(CCc3ccccc3)c2C)CS1,6.4%,?,-43.2%,-16.1%,3.3%,-0.9%
CCSc1ccccc1C(=O)NCCc1ccccc1,-0.5%,1.1%,-1.1%,2.6%,0.3%,-1.3%
COc1cc(C(=O)NCc2ccncc2)cc(OC)c1OC,-4.7%,3.7%,.,0.6%,-0.8%,-1.2%
Nc1nc2ccc(Cc3ccncc3)cc2s1,.,?,.,16.9µM*,18.7%,?
Cc1c2oc3c(C)ccc(C(=O)NC4C(=O)NC(C(C)C)C(=O)N5CCCC5C(=O)N(C)CC(=O)N(C)C(C(C)C)C(=O)OC4C)c3nc-2c(C(=O)NC2C(=O)NC(C(C)C)C(=O)N3CCCC3C(=O)N(C)CC(=O)N(C)C(C(C)C)C(=O)OC2C)c(N)c1=O (stereo not given),.,.,-95.4%,.,.,.
C=C1C[C@@]23C[C@]1(O)CC[C@@H]2[C@]12C=C[C@@H](O)[C@](C)(C(=O)O1)[C@H]2[C@H]3C(=O)O,-3.4%[17.1 µM],.,-6.9%[20.6 µM],.,.,.
CC1CCN(c2nn3c(=O)c(C(=O)NC(C)C)cnc3s2)CC1,.,.,.,-2.3%,.,.
Cc1ccc2nc(-c3cc(N)cc(N)c3)oc2c1,?,7.0%,?,0.379µM*,?,?
Cc1ccc(O)c(NC(=O)c2cc(-c3ccccc3Cl)on2)c1,.,16.4µM*,.,?,?,?
